Data as given in PubChem BioAssay (NCATS).
Results filed as inconclusive are left out. Activity calls are given as the source filed them. The call rests on the fitted dose curve; in most records, active means well fitted cell-killing curve with a large enough effect; inconclusive means small, poorly fitted or top-dose-only effect, or effect the other way; inactive means flat fitted curve, though single readings scatter. *1 amine or outer side, *2 acyl side, *3 side chain or, on linkers, in order; H or OH if unused. Where a SMILES comes first, the peptide text is derived from it. Bridges are numbered along the chain shown (N, C = ends). [ ]: non-standard residue; d: D form. The star is where a group is joined. ξ: configuration not given here. X10 = NC1=NCCC(C(N[*:1])C(=O)[*:2])N1; ΔAla(3-NHCONH2) = NC(=O)NC=C(N)C(=O)O; ξβ3hOrn = NCCCC(N)CC(=O)*; Dap = NC[CH](N)C(=O)O

Test system: PA-1
Assay: Primary qHTS to identify gynecologic anti-cancer compounds using libraries of approved drugs and bioactive compounds (AID 1345084); further: nearly all actives have a fitted effect of over 55% in size
Settings: Gynecologic cancer cell panel viability, ATPlite luminescence, 48 h; series mostly up to 57.5 µM; activity change, negative = cytotoxicity: at the top concentration
Procedure, shortened: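 Cells, 1,000 per well, plated 16 h, then exposed 48 h at 37 C to compounds. Viability by ATPlite luminescence after 15 min at room temperature.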
On the % scale 0 is the no-effect control and ±100 the full control effect.

SMILES	activity change, negative = cytotoxicity
CC(=O)Nc1ccc(S(=O)(=O)Nc2cc(C)on2)cc1	16.6% (inactive)
CCCCN(CCN(CCCC)C(=O)N1CCOCC1)C(=O)N1CCOCC1	-22.4% (inactive)
C[C@H]1C[C@H](O)c2ccsc2S1(=O)=O	13.3% (inactive)
NC(=O)NS(=O)(=O)c1ccc(Cl)cc1	19.7% (inactive)
Cn1c(=O)c2c(ncn2CC(=O)O)n(C)c1=O	-0.554% (inactive)
C[C@H]1NCc2cc(-c3ccc4c(=O)c(C(=O)O)cn(C5CC5)c4c3OC(F)F)ccc21	-3.09% [at 25.3 µM] (inactive)
Cc1nc(C2CCCCC2)c(-c2ccc(S(N)(=O)=O)c(F)c2)o1	8.97% (inactive)
O=c1[nH]c(=O)n([C@H]2O[C@H](CO)[C@@H](O)[C@@H]2O)cc1/C=C\Br	19.6% (inactive)
COc1ccccc1OCC1CNC(=O)O1 (configuration not stated)	13.7% (inactive)
Nc1ccc([N+](=O)[O-])c(C(F)(F)F)c1	-0.709% (inactive)
N#CSCC(=O)O	-2.71% (inactive)
CCCCN(CCCC)C(C(N)=O)c1ccc(OC)cc1 (configuration not stated)	11.1% (inactive)
O=C(CCCl)NCCc1ccccc1	5.09% (inactive)
O=[N+]([O-])c1ccc(-c2nc(-c3ccc(F)cc3)c(-c3ccncc3)[nH]2)cc1	-15.8% (inactive)
CCC(C(=O)NC(=O)NC(C)=O)c1ccccc1 (configuration not stated)	9.55% (inactive)
CCCC(=O)OCOC(=O)C1=C(C)NC(C)=C(C(=O)OC)C1c1cccc(Cl)c1Cl (configuration not stated)	22.5% (inactive)
Cc1ccccc1C(=O)N1CC/C(=N\OS(=O)(=O)O)c2ccc(Cl)cc21	-2.18% (inactive)
CC(NC(CCc1ccccc1)C(=O)O)C(=O)N1C(=O)N(C)CC1C(=O)O (configuration not stated)	5.14% (inactive)
C1=CC2C3C=CC(C3)C2C1 (configuration not stated)	-3.53% [at 116 µM] (inactive)

SMILES	activity change, negative = cytotoxicity
CC1CCCCN1CCCOC(=O)c1ccc(OC2CCCCC2)cc1 (configuration not stated)	-24.3% (inactive)
CC(C(=O)O)c1ccc(/C=C2\CCCCC2=O)cc1 (configuration not stated)	0.136% (inactive)
O=C(CO)[C@@H](O)[C@H](O)[C@@H](O)CO	4.8% (inactive)
CC(=O)N(CC(O)CO)c1c(I)c(C(=O)NCCO)c(I)c(C(=O)NCC(O)CO)c1I (configuration not stated)	19.8% (inactive)
O=C(O)[C@H](O)[C@@H](O)[C@H](O[C@@H]1O[C@H](CO)[C@H](O)[C@H](O)[C@H]1O)[C@H](O)CO	13% (inactive)
CCCCC(O)/C=C(C)/C=C/C=C/C(=O)N1CCCC1=O (configuration not stated)	-1.05% (inactive)
Cc1ncc([N+](=O)[O-])n1C	11.7% (inactive)
CCCN(CCC)C(=O)C(CCC(=O)OCCCN1CCN(CCOC(=O)Cc2c(C)n(C(=O)c3ccc(Cl)cc3)c3ccc(OC)cc23)CC1)NC(=O)c1ccccc1 (configuration not stated)	-24.5% (inactive)
COC(=O)c1c(Cl)c(Cl)c(C(=O)OC)c(Cl)c1Cl	-2.68% [at 116 µM] (inactive)
NCCCC(N)CC(=O)NCC1NC(=O)C(CO)NC(=O)C(N)CNC(=O)C(C2CCN=C(N)N2)NC(=O)C(=CNC(N)=O)NC1=O (stereo not drawn) (H-[Dap]S[Dap](ξβ3hOrn)[ΔAla(3-NHCONH2)][X10]; lactam 1-C; configuration not given here)	8.19% [at 0.462 µM] (inactive)
CC(NN)c1ccccc1 (configuration not stated)	6.12% [at 25.3 µM] (inactive)
c1ccc2occc2c1	-5.05% [at 116 µM] (inactive)
CCCCCOc1ccc(C2SC(=O)NC2=O)cc1OCC (configuration not stated)	-16% (inactive)
CCCc1c2oc(C(=O)O)cc(=O)c2cc2c(=O)cc(C(=O)O)n(CC)c12	9.04% (inactive)
COc1ccc2c(c1)CCCC2=O	-1.77% (inactive)
Cc1ccc(O)cc1	3.02% (inactive)
CC(CCc1ccc2c(c1)OCO2)NN (configuration not stated)	0.594% (inactive)
Cc1cc(=O)oc2cc(O[C@@H]3SC[C@@H](O)[C@H](O)[C@H]3O)ccc12	8.7% (inactive)
